Laboratory results taken from PubChem BioAssay (NCI).
The panel holds about 83,000 compounds, 20% with a hit somewhere; the sample as a whole holds those more often.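 Single-concentration screen, 48 h exposure, 96-well plates. Endpoint: percent growth. Below 10 = active.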 Activity calls are given as the source filed them.

What follows are compounds tested on IGROV1 ovarian (assay: NCI-60 one-dose screen, 48 h (100 = growth as untreated, 0 = no growth, -100 = all killed)). Conditions: 10 µM unless noted.

| SMILES | growth |
| --- | --- |
| COc1cc(O)c2c(=O)c3c(CC=C(C)C)cc(OC)c(O)c3oc2c1 | 41.7% (inactive) |
| Cc1nc2sc(C(=O)Nc3cccc4ccccc34)c(N)c2cc1C(=O)c1ccccc1 | 24.8% (inactive) |
| Cc1cc(C(=O)CCCC(=O)c2cc(C)c(O)c(C)c2)cc(C)c1O | 95.9% (inactive) |
| FC(F)(F)c1[nH]ncc1-c1nc2ccc3[nH]ncc3c2c2c1CCCC2 | -8.57% (active) |
| Nc1ncnc2c1N=C(c1ccc(F)cc1)CC(c1cccc(Nc3ccnc4cc(Cl)ccc34)c1)N2 (stereo not given) | 74.3% (inactive) |
| COC(=O)c1c2c(c(C)[n+]([O-])c1C)C(=O)C(NCc1ccccc1)=CC2=O | 8.63% (active) |
| COc1cc(C=Nc2oc(-c3ccccc3)c(-c3ccccc3)c2C#N)cc(CN2CCCC2)c1O | 92% (inactive) |
| NCCCNc1nc2ccccc2c2c(=O)c3cc(Cl)ccc3sc12 | -1.46% (active) |
| O=C(/C=C/c1cccc(Oc2ccccc2)c1)c1ccc(Nc2nc(Nc3ccc(F)cc3)nc(Nc3ccc(Cl)cc3)n2)cc1 | 94% (inactive) |
| CCCCO[C@@H]1C=C2[C@H]3CC(C)(C)C(=O)C[C@]3(C(=O)O[C@@H]3O[C@H](CO[C@@H]4O[C@H](CO)[C@@H](OC5OC(C)C(O)C(O)C5O)[C@H](O)[C@H]4O)[C@@H](O)[C@H](O)[C@H]3O)CC[C@@]2(C)[C@]2(C)CC[C@H]3C(C)(C)C(=O)CC[C@]3(C)[C@@H]12 (stereo not given in full) | 69.1% (inactive) |
| COc1ccc2cc(-c3nc4ccc(C)cn4c3NCc3ccco3)c(=O)[nH]c2c1 | 63.4% (inactive) |
| c1csc(-c2cn3nc(-c4c[nH]c5ccccc45)sc3n2)c1 | 30.6% (inactive) |
| O=C1C=CC2(O)OC/C(=C\c3ccccc3)C(O)=C2C1=O (stereo not given) | -13% (active) |
| C=C1CC[C@@H]2C(C)(C)[C@H](O)CC[C@@]2(C)[C@@H]1COc1ccc2ccc(=O)oc2c1 | 60.7% (inactive) |
| COC(=O)c1c(C)nc(C)c2c1C(=O)C=C(NCc1ccccc1)C2=O | 66.7% (inactive) |
| COC(=O)c1ccc2cc(OC)c(OC)cc2c1 | 118% (inactive) |
| O=C(c1cccc(N2CCOCC2)n1)c1c[nH]c2ccccc12 | 70% (inactive) |
| C=C[C@@]1(C)CC(=O)[C@@H](C(C)(C)c2cn(C)c3ccc(Br)cc23)C[C@@H]1O[Si](C)(C)C(C)(C)C | 112% (inactive) |
| COCCOC(C)C(/C=N/NC(N)=S)=N/NC(N)=S (stereo not given) | 21.2% (inactive) |
| Cc1cc(N2CCN(CC(=O)Nc3ccc4c(ccn4Cc4ccccc4)c3)CC2)nc(N2CCOCC2)n1 | 76.8% (inactive) |

| SMILES | growth |
| --- | --- |
| COc1ccc(C2CC(c3ccccc3)=NN2C(=O)c2cc(OC)c(OC)c(OC)c2)cc1O (stereo not given) | 3.37% (active) |
| Cc1ccc(O)c(NC(=O)c2cccc(Nc3ccnc(C(F)(F)F)c3)c2)c1 | 79.1% (inactive) |
| Cc1ncc(C(=O)Nc2ccc(CN3CCN(C)CC3)c(C(F)(F)F)c2)cc1C#Cc1cnc(N)c2ccc(C#N)cc12 | -43.9% (active) |
| Cc1nn(C)c2ncnc(N/N=C/c3cccc(O)c3O)c12 | 15.4% (inactive) |
| O=C(O)CC(C(=O)O)/C(=C\c1ccccc1)c1ccccc1 (stereo not given) | 120% (inactive) |
| Fc1ccc2[nH]cc(-c3nc(-c4c[nH]c5c(Cl)nccc45)cs3)c2c1 | 61.7% (inactive) |
| CCCN(CCSSCCNc1nc(N(C)O)nc(N(C)O)n1)c1nc(N(C)O)nc(N(C)O)n1 | 83% (inactive) |
| CCOC(=O)c1cn2ncnc(Oc3ccc(NC(=O)NC4CC4)c(Cl)c3)c2c1C | 87.6% (inactive) |
| COC1C(O)CC(OC2CC(OC3CC(O[C@@H]4C(=O)c5c(cc6cc(OC7CC(OC8CC(O)C(O)C(C)O8)C(O)C(C)O7)c(C)c(O)c6c5O)CC4[C@H](OC)[C@@H](O)C(C)=O)OC(C)C3O)OC(C)C2O)OC1C (stereo not given in full) | 17.4% (inactive) |
| COC12C=C/C(=C(/C(=O)OCc3csc(SC)n3)C(=O)CCCCCCCCC3(OC)C=C/C(=C(/C(=O)OCc4cnc(SC)s4)C(=O)CCCCCCCC1)O3)O2 (stereo not given) | 21% (inactive) |
| COc1ccc(/C=C2\CN(C(=O)C(Cl)Cl)C/C(=C\c3ccc(OC)c(OC)c3)C2=O)cc1OC | -43.9% (active) |
| Cc1c2cnccc2c(C)c2c1c1cc(CO)ccc1n2C | -36.4% (active) |
| COc1ccc(C=Nc2c(C(=O)Nc3cccc(Cl)c3C)sc3nc(C)c(C(=O)/C=C/c4ccc(OC)cc4)cc23)cc1 | 38.3% (inactive) |
| O=[N+]([O-])c1c(O)c(Cl)cc(Cl)c1Cl | 111% (inactive) |
| CN1CCOCCN(C)Cc2ccc3ccc(cc3c2)CN(C)CCOCCN(C)Cc2ccc3ccc(cc3c2)C1 | 74.8% (inactive) |
| O=C1/C(=C/c2c[nH]c(=O)[nH]c2=O)SC(=S)N1Cc1ccccc1 | 102% (inactive) |
| O=Nc1ccc(NC(=O)Nc2ccc([N+](=O)[O-])cc2)cc1 | 99.5% (inactive) |
| N#Cc1nn(-c2cc(=O)[nH]c3ccc(Br)cc23)c(N)c1C#N | 90.5% (inactive) |
| C[C@H](c1nc2ccc(C#N)cc2[nH]1)[C@H]1CC[C@H]2[C@@H]3CCC4=CC(=O)CC[C@]4(C)[C@H]3CC[C@]12C | 66.9% (inactive) |
| CCOC(=O)C1=C(c2ccccc2)N=C2N(c3ccccc3)N=C(C(C)=O)N2C1c1ccc(F)cc1 (stereo not given) | 96.3% (inactive) |
